Results: PubChem BioAssay (EPA / NIEHS)
A structure can be active in one record and inactive in another. Calls of active or inactive are those of the source. The calls were made as follows: active = hit-call score of the fitted dose curve at least 0.9, where 1 is the maximum; inactive = score below 0.9.

Assay: CEETOX_H295R_OHPROG: CeeTox H295R High-throughput Steroidogenesis Assay for OH-Progesterone (OHPROG) (AID 2283435);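 as to AC50: 17alpha-hydroxyprogesterone secreted into medium measured by HPLC-MS/MS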
Conditions: actives raise or lower the signal
Summary of the method: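 Medium steroid levels read by LC-MS/MS after 48 h chemical treatment (0.1% DMSO) of human adrenal H295R cells that had been forskolin-primed (10 uM, 48 h). Gain or loss fitted against DMSO; MTT cytotoxicity checked per well.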

Which AC50 does the source give for `CCOC(=O)CC(SP(=S)(OC)OC)C(=O)OCC` (centres undefined) here?
Its AC50 is 25800 nM (active).

With `C=CCC1=C(C)C(OC(=O)C2C(C=C(C)C)C2(C)C)CC1=O` (centres undefined) as the compound, how does the outcome read?
Its outcome is “inactive”.

Which outcome does the source give for `CC(C)Oc1cc(-n2nc(C(C)(C)C)oc2=O)c(Cl)cc1Cl` here?
Its outcome is “inactive”.

With `Oc1ccccc1-c1ccccc1` as the compound, how does the AC50 read?
Its AC50 is 71800 nM (active).

And the outcome?
Its outcome is “inactive”.

For `N#CC(CCc1ccc(Cl)cc1)(Cn1cncn1)c1ccccc1` (centres undefined), which AC50 is on record?
The AC50 was 360 nM (active).

For `COc1nc(NC(C)C)nc(NC(C)C)n1`, which outcome is on record?
Its outcome is “inactive”.

Which outcome does the source give for `CNC(=S)S` here?
The outcome was “inactive”.

Which outcome does the source give for `CCNc1nc(Cl)nc(NCC)n1` here?
The outcome was “inactive”.

For `CON(C)C(=O)Nc1ccc(Cl)c(Cl)c1`, which outcome is on record?
Its outcome is “inactive”.

Which outcome does the source give for `CCOc1cc(Oc2ccc(C(F)(F)F)cc2Cl)ccc1[N+](=O)[O-]` here?
The outcome was “inactive”.

For `CC1=C(C(=O)Nc2ccccc2)SCCO1`, which outcome is on record?
The outcome was “inactive”.

With `CC1COC(Cn2cncn2)(c2ccc(Oc3ccc(Cl)cc3)cc2Cl)O1` (centres undefined) as the compound, how does the AC50 read?
Its AC50 is 500 nM (active).

With `CCON=C(CC)C1=C(O)CC(c2c(C)cc(C)cc2C)CC1=O` (centres undefined) as the compound, how does the outcome read?
The outcome was “inactive”.

Which outcome does the source give for `Cc1cc(Cl)ccc1OCC(=O)O` here?
Its outcome is “inactive”.

With `CCCCNC(=O)n1c(NC(=O)OC)nc2ccccc21` as the compound, how does the outcome read?
The outcome was “inactive”.

For `CCCC1COC(Cn2cncn2)(c2ccc(Cl)cc2Cl)O1` (centres undefined), which outcome is on record?
The outcome was “inactive”.

With `CCNc1nc(Cl)nc(NC(C)C)n1` as the compound, how does the outcome read?
Its outcome is “inactive”.

For `CCOC(=O)C(Cl)Cc1cc(-n2nc(C)n(C(F)F)c2=O)c(F)cc1Cl` (centres undefined), which AC50 is on record?
Its AC50 is 50000 nM (active).

With `C=CC1(C)OC(=O)N(c2cc(Cl)cc(Cl)c2)C1=O` (centres undefined) as the compound, how does the AC50 read?
Its AC50 is 22600 nM (active).

For `Cc1c(F)c(F)c(COC(=O)C2C(/C=C(\Cl)C(F)(F)F)C2(C)C)c(F)c1F` (centres undefined), which outcome is on record?
Its outcome is “inactive”.

Assay: CEETOX_H295R_ANDR: CeeTox H295R High-throughput Steroidogenesis Assay for Androstenedione (ANDR) (AID 2283436);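 also: human H295R adrenal cells exposed for 48 h with androstenedione measured in medium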
Conditions: actives raise or lower the signal
Summary of the method: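 Steroidogenesis in H295R adrenal cells after 48 h dosing; androstenedione quantified by LC-MS/MS, with DMSO as negative control and baseline for bidirectional curve fitting.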

For `CCOC(=O)CC(SP(=S)(OC)OC)C(=O)OCC` (centres undefined), which outcome is on record?
The outcome was “inactive”.

Which outcome does the source give for `CC(C)Oc1cc(-n2nc(C(C)(C)C)oc2=O)c(Cl)cc1Cl` here?
Its outcome is “inactive”.

For `N#CC(CCc1ccc(Cl)cc1)(Cn1cncn1)c1ccccc1` (centres undefined), which outcome is on record?
The outcome was “inactive”.

For `CC1=C(C(=O)Nc2ccccc2)SCCO1`, which outcome is on record?
The outcome was “inactive”.

With `CCON=C(CC)C1=C(O)CC(c2c(C)cc(C)cc2C)CC1=O` (centres undefined) as the compound, how does the outcome read?
The outcome was “inactive”.

With `Cc1cc(Cl)ccc1OCC(=O)O` as the compound, how does the outcome read?
The outcome was “inactive”.

With `CCCCNC(=O)n1c(NC(=O)OC)nc2ccccc21` as the compound, how does the outcome read?
The outcome was “inactive”.

Which outcome does the source give for `CCCC1COC(Cn2cncn2)(c2ccc(Cl)cc2Cl)O1` (centres undefined) here?
The outcome was “inactive”.

Assay: CEETOX_H295R_CORTIC: CeeTox H295R High-throughput Steroidogenesis Assay for Corticosterone (CORTIC) (AID 2283437);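 also: corticosterone secreted into medium quantified by mass spectrometry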;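 as to AC50: human H295R adrenal cells prestimulated with forskolin before chemical exposure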
Conditions: actives raise or lower the signal
Summary of the method: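 Steps: seed H295R, adhere overnight; 10 uM forskolin 48 h; replace with chemical (0.1% DMSO) 48 h; extract medium with MTBE; quantify corticosterone by HPLC-MS/MS; score bidirectionally vs DMSO.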

With `CCOC(=O)CC(SP(=S)(OC)OC)C(=O)OCC` (centres undefined) as the compound, how does the outcome read?
Its outcome is “inactive”.

Which outcome does the source give for `C=CCC1=C(C)C(OC(=O)C2C(C=C(C)C)C2(C)C)CC1=O` (centres undefined) here?
Its outcome is “inactive”.

Which outcome does the source give for `CC(C)Oc1cc(-n2nc(C(C)(C)C)oc2=O)c(Cl)cc1Cl` here?
The outcome was “inactive”.

With `N#CC(CCc1ccc(Cl)cc1)(Cn1cncn1)c1ccccc1` (centres undefined) as the compound, how does the outcome read?
The outcome was “inactive”.

Which outcome does the source give for `COc1nc(NC(C)C)nc(NC(C)C)n1` here?
The outcome was “inactive”.

For `CNC(=S)S`, which outcome is on record?
Its outcome is “inactive”.

For `CCNc1nc(Cl)nc(NCC)n1`, which outcome is on record?
The outcome was “inactive”.

With `CON(C)C(=O)Nc1ccc(Cl)c(Cl)c1` as the compound, how does the outcome read?
The outcome was “inactive”.

Which outcome does the source give for `CCOc1cc(Oc2ccc(C(F)(F)F)cc2Cl)ccc1[N+](=O)[O-]` here?
Its outcome is “inactive”.

For `CC1=C(C(=O)Nc2ccccc2)SCCO1`, which outcome is on record?
Its outcome is “inactive”.

Which outcome does the source give for `CC1COC(Cn2cncn2)(c2ccc(Oc3ccc(Cl)cc3)cc2Cl)O1` (centres undefined) here?
Its outcome is “inactive”.

Which outcome does the source give for `CCON=C(CC)C1=C(O)CC(c2c(C)cc(C)cc2C)CC1=O` (centres undefined) here?
The outcome was “inactive”.

With `Cc1cc(Cl)ccc1OCC(=O)O` as the compound, how does the outcome read?
The outcome was “inactive”.

For `CCCCNC(=O)n1c(NC(=O)OC)nc2ccccc21`, which outcome is on record?
The outcome was “inactive”.

With `CCCC1COC(Cn2cncn2)(c2ccc(Cl)cc2Cl)O1` (centres undefined) as the compound, how does the AC50 read?
The AC50 was 357 nM (active).

For `CCNc1nc(Cl)nc(NC(C)C)n1`, which outcome is on record?
Its outcome is “inactive”.

Which outcome does the source give for `CCOC(=O)C(Cl)Cc1cc(-n2nc(C)n(C(F)F)c2=O)c(F)cc1Cl` (centres undefined) here?
Its outcome is “inactive”.

With `C=CC1(C)OC(=O)N(c2cc(Cl)cc(Cl)c2)C1=O` (centres undefined) as the compound, how does the outcome read?
The outcome was “inactive”.

For `Cc1c(F)c(F)c(COC(=O)C2C(/C=C(\Cl)C(F)(F)F)C2(C)C)c(F)c1F` (centres undefined), which outcome is on record?
Its outcome is “inactive”.

Which outcome does the source give for `COP(=S)(OC)Oc1nc(Cl)c(Cl)cc1Cl` here?
The outcome was “inactive”.

Assay: CEETOX_H295R_CORTISOL: CeeTox H295R High-throughput Steroidogenesis Assay for Cortisol (AID 2283438);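 also: cortisol secreted into medium quantified by LC-MS/MS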
Conditions: actives raise or lower the signal
Summary of the method: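 Cortisol measured by HPLC-MS/MS after MTBE extraction of medium from H295R cells exposed 48 h to chemical (0.1% DMSO), following 48 h prestimulation with 10 uM forskolin. Viability assessed by MTT in the same wells.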

Which outcome does the source give for `CCOC(=O)CC(SP(=S)(OC)OC)C(=O)OCC` (centres undefined) here?
The outcome was “inactive”.

For `C=CCC1=C(C)C(OC(=O)C2C(C=C(C)C)C2(C)C)CC1=O` (centres undefined), which outcome is on record?
The outcome was “inactive”.

For `CC(C)Oc1cc(-n2nc(C(C)(C)C)oc2=O)c(Cl)cc1Cl`, which outcome is on record?
Its outcome is “inactive”.

For `N#CC(CCc1ccc(Cl)cc1)(Cn1cncn1)c1ccccc1` (centres undefined), which AC50 is on record?
Its AC50 is 386 nM (active).

With `COc1nc(NC(C)C)nc(NC(C)C)n1` as the compound, how does the outcome read?
Its outcome is “inactive”.

For `CNC(=S)S`, which outcome is on record?
Its outcome is “inactive”.

With `CCNc1nc(Cl)nc(NCC)n1` as the compound, how does the outcome read?
Its outcome is “inactive”.

Which outcome does the source give for `CON(C)C(=O)Nc1ccc(Cl)c(Cl)c1` here?
Its outcome is “inactive”.

For `CCOc1cc(Oc2ccc(C(F)(F)F)cc2Cl)ccc1[N+](=O)[O-]`, which outcome is on record?
The outcome was “inactive”.

With `CC1=C(C(=O)Nc2ccccc2)SCCO1` as the compound, how does the outcome read?
Its outcome is “inactive”.

For `CC1COC(Cn2cncn2)(c2ccc(Oc3ccc(Cl)cc3)cc2Cl)O1` (centres undefined), which AC50 is on record?
Its AC50 is 372 nM (active).

Which outcome does the source give for `CCON=C(CC)C1=C(O)CC(c2c(C)cc(C)cc2C)CC1=O` (centres undefined) here?
Its outcome is “inactive”.

With `Cc1cc(Cl)ccc1OCC(=O)O` as the compound, how does the outcome read?
Its outcome is “inactive”.

Which outcome does the source give for `CCCCNC(=O)n1c(NC(=O)OC)nc2ccccc21` here?
Its outcome is “inactive”.

With `CCCC1COC(Cn2cncn2)(c2ccc(Cl)cc2Cl)O1` (centres undefined) as the compound, how does the AC50 read?
The AC50 was 323 nM (active).

For `CCNc1nc(Cl)nc(NC(C)C)n1`, which outcome is on record?
Its outcome is “inactive”.

With `CCOC(=O)C(Cl)Cc1cc(-n2nc(C)n(C(F)F)c2=O)c(F)cc1Cl` (centres undefined) as the compound, how does the outcome read?
Its outcome is “inactive”.

Which outcome does the source give for `C=CC1(C)OC(=O)N(c2cc(Cl)cc(Cl)c2)C1=O` (centres undefined) here?
The outcome was “inactive”.

With `Cc1c(F)c(F)c(COC(=O)C2C(/C=C(\Cl)C(F)(F)F)C2(C)C)c(F)c1F` (centres undefined) as the compound, how does the outcome read?
The outcome was “inactive”.

Which outcome does the source give for `COP(=S)(OC)Oc1nc(Cl)c(Cl)cc1Cl` here?
Its outcome is “inactive”.
